These results are taken from PubChem BioAssay (NCI).

The panel holds about 83,000 compounds, 20% with a hit somewhere; the sample as a whole holds those more often.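 The test compound was applied at a single concentration to cells in 96-well plates for 48 hours, and percent growth was recorded.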 A number with no mark means an inactive call. Active and inactive are the calls of the source. How the source made its calls: active means growth percent below 10; inactive means the rest.

One assay relates to OVCAR-4 ovarian. The assay can be described thus: NCI-60 one-dose screen, 48 h (100 = growth as untreated, 0 = no growth, -100 = all killed). The settings on record: 10 µM unless noted.
With `C/C(Cc1ccc(Cl)cc1)=C(\c1ccc(OCCCN(C)C)cc1)c1ccc(OC(=O)Cc2ccccc2)cc1`, the growth is 107%.

On to `COc1ccc(C(=O)/C=C/c2ccc(N3CCCCC3)cc2)cc1OC`, for which the growth was 65.3%.

For `O=C1Nc2c(C(=O)O)cccc2/C1=N/c1n[nH]c(=S)s1`, the growth is 87.9%.

As to `COC(=O)N1CC(Oc2ccccn2)C2CC1c1ccccc1O2` (configuration not stated), the growth was 103%.

With `CN(CCCNC(=O)Cc1ccc2ccc3cccc4ccc1c2c34)CCCNc1cc(-c2ccc3ccccc3c2)nc2ccccc12`, the growth was -83% (active).

`CCOC(=O)C(=Cc1ccc(-c2ccccc2)cc1)C(=O)OCC`: the growth is 75.5%.

As to `COc1ccc(C(O)c2cc3c(N)c(C(=O)Nc4cccc(Cl)c4C)sc3nc2C)cc1` (configuration not stated), the growth was 25.7%.

In the case of `Oc1ccc(/C=C/c2ccc(O)cc2)cc1`, the growth was 12%.

In another assay the test system is SK-OV-3 ovarian. The assay is described as above. The settings on record: 10 µM unless noted.
`CCN(CC)CCN1C(=O)c2cccc3c(/C=C/CN4C(=O)c5cccc6cccc(c56)C4=O)ccc(c23)C1=O`: the growth is 112%.

For the compound `CCN1CCN(C(=O)[C@]23CC[C@@H](C)[C@H](C)[C@@H]2C2=CC[C@@H]4[C@@]5(C)C/C(=C/c6cccnc6)C(=O)C(C)(C)[C@@H]5CC[C@@]4(C)[C@]2(C)CC3)CC1`, the growth is 54.3%.

Regarding `COc1ccc(C2CC(c3cc(OC)c(OC)c(OC)c3)=NO2)cc1OCCCCOc1cc2c(cc1OC)C(=O)N1CCC[C@H]1C=N2` (some centres not stated), the growth is 22%.

On to `Cn1c(=O)c2[nH]c(SCC(=O)Nc3ccc(C(=O)/C=C/c4ccccc4Cl)cc3)nc2n(C)c1=O`, for which the growth is 97.3%.

`CC1(C)N=C(N)N=C(N)N1c1cccc(CCc2ccccc2)c1`: the growth is 58.9%.

Turning to `O=C1c2ccccc2C(=O)c2c1c(C(=O)NCc1ccccc1)c1ccccn21`, the growth was 102%.

As to `CC1C(/C=N/NC(N)=S)C(C#N)(C#N)C1(C#N)C#N` (configuration not stated), the growth was 95.8%.

For `NS(=O)(=O)c1ccc(-c2cc(-c3nnc(SCC(=O)Nc4ccc(C(=O)/C=C/c5ccc(Cl)cc5)cc4)n3-c3ccccc3)c3ccccc3n2)cc1`, the growth was 103%.

With `CC1(C)CC[C@]2(C(=O)N[C@H](CO)Cc3ccccc3)CC[C@]3(C)C(=CC[C@@H]4[C@@]5(C)CCCNC(C)(C)[C@@H]5CC[C@]43C)[C@@H]2C1`, the growth was 100%.

As to `CCCCNc1cc(-c2cn[nH]c2-c2cc(C)cc(OC)c2)nc(-c2cccnc2)n1`, the growth is 97.1%.

Regarding `C/C(=N\O)[C@@H]1CC[C@]2(CO)CC[C@]3(C)[C@H](CC[C@@H]4[C@@]5(C)CCCNC(C)(C)[C@@H]5CC[C@]43C)[C@@H]12`, the growth is 105%.

Regarding `CN(C)CCCC1(c2ccc(F)cc2)OCc2cc(-c3cc4ccccc4s3)ccc21` (configuration not stated), the growth was 68%.

In the case of `C=C(C)[C@@H]1CCC[C@]2(C(=O)O)CC[C@]3(C)[C@@H](CC[C@@H]4[C@@]5(C)C/C(=C/c6ccncc6)C(=O)C(C)(C)[C@@H]5CC[C@]43C)[C@@H]12`, the growth was 78%.

For the compound `C=Cc1cnc(Nc2ccc(OC)cc2)nc1NCCCNC(=O)C1CCC1`, the growth was 20.4%.

Regarding `Cc1ccc(CNc2ccc3nc(CCC(C)C)[nH]c3c2)cc1`, the growth is 100%.

In the case of `O=c1ccc(=O)n(-c2nc(-c3ccc([N+](=O)[O-])cc3)cs2)[nH]1`, the growth was 107%.

Turning to `CC(=O)OC(c1ccccc1)C1CCOC1=O` (configuration not stated), the growth was 106%.

For `Cc1ccc(-c2csc(N(C(=O)N3CCN(c4cc5c(cc4F)c(=O)c(C(=O)O)cn5C4CC4)CC3)c3ccccc3)n2)cc1`, the growth is 28.2%.

With `CCN1CCN(CC(=O)Nc2nc3ccc(NCc4ccc(F)cc4)cc3s2)CC1`, the growth was 105%.

On to `CCOC(=O)c1c(C)nc2c(c1N)CC(=O)N2Cc1ccc(OC)cc1`, for which the growth is 8.96% (active).

Consider `CCNC(=O)Oc1ccc(/C(=C(/C)Cc2ccc(OC)cc2)c2ccc(OCCN3CCCCC3)cc2)cc1`, for which the growth was 90.7%.

For `C=C(C)[C@@H]1CCC[C@]2(C(=O)N3CCN(C)CC3)CC[C@]3(C)[C@@H](CC[C@@H]4[C@@]5(C)CC/C(=N\NC(=O)c6ccncc6)C(C)(C)[C@@H]5CC[C@]43C)[C@@H]12`, the growth was 109%.

Turning to `CCCCCCCCCCCCCOC(=O)c1c(C)[nH]c(/C=C2\N=C(c3ccc[nH]3)C=C2OC)c1C`, the growth was 47.4%.

Regarding `COc1cccc(/C=C/C(=O)c2cccc(Nc3nc(Nc4ccccc4)nc(Nc4ccccc4)n3)c2)c1`, the growth was 101%.
